# Source: PubChem BioAssay (EPA / NIEHS)
# Records with an inconclusive call do not appear. The source made the active and inactive calls. Rule for the calls, unless noted: active = hit-call score of the fitted dose curve at least 0.9, where 1 is the maximum; inconclusive = response in the unintended direction; inactive = score below 0.9.
# Columns and labels:
# [1] = CCTE_Simmons_CellTiterGLO_HEK293T: Viability Assessment in CCTE's Assays for Thyroperoxidase (TPO) Inhibition, Simmons Lab (AID 2283665);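 for AC50: cells exposed to compound for 24 h before readout; actives reduce ATP signal below DMSO vehicle meaning cytotoxicity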
# Summary of the method: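 Cytotoxicity counter-screen: human HEK293T cells in low-serum (1% FBS) medium receive test chemical, 5 nM to 87.5 uM final, for 24 h; ATP is quantified by luciferase luminescence.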
# [2] = STM_H9_OrnCyssISnorm_ratio: Stemina devTOX quickPredict H9 human embryonic stem cell (hESC)-based Assay for Ornithine (ORN):Cystine (CYSS) Ratio (AID 2283714)
# Summary of the method: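 Undifferentiated H9 hESCs were exposed to compound for 72h with media and chemical replaced every 24h. Final 24-h conditioned media were deproteinized and analysed by UPLC-HRMS. ORN and CYSS peak areas were normalized to C13 internal standards and the ratio taken versus 0.1% DMSO.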
# [3] = biological target: Luciferin 4-monooxygenase (Photinus pyralis) (UniProt P08659); assay: CCTE_Simmons_QuantiLum_inhib_2: CCTE's Firefly Luciferase Inhibition Assay, Simmons Lab (AID 2283767);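 for AC50: potency for inhibitors that lower luciferase luminescence relative to DMSO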
# Summary of the method: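 Counter-screen for nonspecific enzyme inhibition: purified firefly luciferase incubated 30 min at 37C with chemicals up to 87.5 uM final, then luminescence measured after luciferin/dATP injection; activity fitted against DMSO baseline.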
# [4] = Tanguay_ZF_120hpf_PE_legacy: (Legacy) Oregon State University Tanguay Lab 120 Hour Post-fertilization zebrafish Assay for Pericardial Edema (AID 2283640)
# Summary of the method: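 Zebrafish larvae are exposed from early development to 120 hpf at 28C, with 0.64% DMSO final. Each surviving larva receives a yes/no pericardial edema call by brightfield imaging, analysed relative to the DMSO baseline.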
# [5] = Tanguay_ZF_120hpf_BRAI_legacy: (Legacy) Oregon State University Tanguay Lab 120 Hour Post-fertilization zebrafish Assay for Brain Malformation (AID 2283641)
# Summary of the method: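 Static exposure of staged wild-type embryos until 120 hpf, kept at 28C with light excluded and final DMSO of 0.64% (vol/vol). Presence or absence of brain malformation was noted under brightfield; mortality precluded scoring.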
# [6] = Tanguay_ZF_120hpf_SOMI_legacy: (Legacy) Oregon State University Tanguay Lab 120 Hour Post-fertilization zebrafish Assay for Somite Malformation (AID 2283647)
# Summary of the method: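 Somitogenesis defects are recorded as binary calls in whole larvae at 120 hpf after continuous static chemical exposure starting at 6 hpf in dechorionated 5D embryos. DMSO serves as negative control and baseline.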
# [7] = Tanguay_ZF_120hpf_PFIN_legacy: (Legacy) Oregon State University Tanguay Lab 120 Hour Post-fertilization zebrafish Assay for Pectoral Fin Malformation (AID 2283648);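 note: each larva judged yes or no for fin defect by brightfield with dead larvae skipped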
# Summary of the method: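 Tropical 5D wild-type embryos, dechorionated with pronase at 4 hpf, were placed singly in wells at 6 hpf and statically exposed until 120 hpf at 28C, sealed and dark, with 0.64% (vol/vol) final DMSO; pectoral fin malformation scored present/absent.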
# [8] = Tanguay_ZF_120hpf_CFIN_legacy: (Legacy) Oregon State University Tanguay Lab 120 Hour Post-fertilization zebrafish Assay for Caudal Fin Malformation (AID 2283649)
# Summary of the method: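 Single dechorionated 5D wild-type embryos are dosed at 6 hpf (final DMSO 0.64%) and held statically at 28C. Caudal fin malformation is recorded as present or absent at 120 hpf under brightfield, excluding dead embryos.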
# [9] = Tanguay_ZF_120hpf_PIG_legacy: (Legacy) Oregon State University Tanguay Lab 120 Hour Post-fertilization zebrafish Assay for Pigmentation Malformation (AID 2283650)
# Summary of the method: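 Tropical 5D wild-type zebrafish embryos, dechorionated with pronase at 4 hpf, were exposed singly from 6 hpf to 120 hpf statically at 28C in sealed, dark plates with 0.64% DMSO; pigmentation scored present/absent by brightfield microscopy, fitted against DMSO.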
# [10] = Tanguay_ZF_120hpf_CIRC_legacy: (Legacy) Oregon State University Tanguay Lab 120 Hour Post-fertilization zebrafish Assay for Circulatory Malformation (AID 2283651)
# Summary of the method: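 Using wild-type Tropical 5D zebrafish, we exposed dechorionated embryos from 6 to 120 hpf in embryo medium with 0.64% DMSO. Circulatory defects were scored as present or absent; 5uM trimethyltin chloride served as positive control.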
# [11] = Tanguay_ZF_120hpf_SWIM_legacy: (Legacy) Oregon State University Tanguay Lab 120 Hour Post-fertilization zebrafish Assay for Swim Bladder Malformation (AID 2283654);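 note: swim bladder malformation in each larva scored yes or no under brightfield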
# Summary of the method: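 Dechorionated Tropical 5D wild-type embryos, placed singly from 6 hpf, were statically exposed at 28C to 120 hpf with 0.64% DMSO final; swim bladder malformation was scored present/absent by brightfield microscopy, gain of signal relative to DMSO controls.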
# [12] = Tanguay_ZF_120hpf_TRUN_legacy: (Legacy) Oregon State University Tanguay Lab 120 Hour Post-fertilization zebrafish Assay for Truncated Body (AID 2283655)
# Summary of the method: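 Single dechorionated zebrafish embryos received test chemical from 6 hpf in 0.64% DMSO, kept at 28C. At 120 hpf, brightfield inspection noted any truncated body.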
# [13] = Tanguay_ZF_120hpf_NC_legacy: (Legacy) Oregon State University Tanguay Lab 120 Hour Post-fertilization zebrafish Assay for Notochord and Tail Malformation (AID 2283656)
# Summary of the method: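 Dechorionated 5D zebrafish, 1/well from 6 hpf; static exposure to 120 hpf, 28C, sealed, dark; final DMSO 0.64% v/v. NC scored binary (present/absent); dead embryos not scored. Fit vs DMSO baseline, gain direction.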
# [14] = Tanguay_ZF_120hpf_TR_legacy: (Legacy) Oregon State University Tanguay Lab 120 Hour Post-fertilization zebrafish Assay for Touch Response (AID 2283667)
# Summary of the method: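 Tropical 5D wild-type zebrafish embryos were exposed statically in sealed, foil-covered plates at 28C until 120 hpf, with 0.64% (vol/vol) final DMSO. Touch response was scored as present or absent; embryos that died were not scored.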
# [15] = Tanguay_ZF_120hpf_ActivityScore_legacy: (Legacy) Oregon State University Tanguay Lab 120 Hour Post-fertilization zebrafish Assay Score for Activity (AID 2283742)
# Summary of the method: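 Tropical 5D wild-type zebrafish embryos, dechorionated with pronase at 4 hpf, were exposed singly from 6 hpf to 120 hpf statically at 28C in 0.64% DMSO. Malformations and mortality were scored as binary by brightfield, with the activity score combining 18 morphology components.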
# [16] = biological target: zebrafish Estrogen Receptor (ESR1), esr1 (gene 259252) (UniProt P57717); assay: ATG_zfER1_XSP1: Attagene TRANS-FACTORIAL Multi-Species (XSP1) HepG2 Assay for zebrafish Estrogen Receptor (ESR1) (AID 2283772)
# Summary of the method: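 Reporter mRNA induction, gauged via RT-PCR/capillary electrophoresis fluorescence relative to DMSO controls, in HepG2 cells transiently carrying GAL4-UAS reporter units; 24 h dosing.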
# [17] = test system: zebrafish Estrogen Receptor (ESR2B), gene 317733; assay: ATG_zfER2b_XSP1: Attagene TRANS-FACTORIAL Multi-Species (XSP1) HepG2 Assay for zebrafish Estrogen Receptor (ESR2B) (AID 2283773)
# Summary of the method: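 HepG2 cells transiently transfected with multiple GAL4-UAS reporter units expressing chimeric zebrafish ER2b-Gal4; 24 h chemical exposure with 3 nM 6-alpha-fluorotestosterone present. Reporter mRNA measured by RT-PCR and capillary electrophoresis; gain of signal fitted versus DMSO.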
# [18] = test system: frog Estrogen Receptor (ESR2), gene 100174814; assay: ATG_frER2_XSP1: Attagene TRANS-FACTORIAL Multi-Species (XSP1) HepG2 Assay for frog Estrogen Receptor (ESR2) (AID 2283774)
# Summary of the method: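 HepG2 cells transiently transfected with GAL4-UAS multiplexed reporter units expressing chimeric NR-Gal4 proteins; reporter mRNA measured 24 h after dosing by RT-PCR, FAM labeling, HpaI digestion and capillary electrophoresis. Gain-of-signal relative to DMSO; 3 nM 6-alpha-fluorotestosterone present.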
# [19] = STM_H9_OrnithineISnorm_perc: Stemina devTOX quickPredict H9 human embryonic stem cell (hESC)-based Assay for Ornithine (ORN) Metabolite Biomarker, Normalized (AID 2283712; active = hit-call score of the fitted dose curve at least 0.9, where 1 is the maximum; inactive = score below 0.9;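 note: ornithine released into spent medium during last day measured by mass spectrometry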)
# Summary of the method: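 Cells: undifferentiated H9 hESC. Dosing: 72 h, media replaced every 24 h. Sample: final 24-h conditioned media, 40% acetonitrile. Read: UPLC-HRMS ornithine area vs 13C standard, % DMSO control.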
# [20] = STM_H9_CystineISnorm_perc: Stemina devTOX quickPredict H9 human embryonic stem cell (hESC)-based Assay for Cystine (CYSS) Metabolite Biomarker, Normalized (AID 2283713; active = hit-call score of the fitted dose curve at least 0.9, where 1 is the maximum; inactive = score below 0.9)
# Summary of the method: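 Secreted cystine was measured by UPLC-HRMS in H9 hESC medium after 72h compound exposure with 24-hourly replenishment. Values are standard-normalized areas relative to 0.1% DMSO.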
# Sequence of Luciferin 4-monooxygenase (Photinus pyralis) (P08659 whole entry, looked up): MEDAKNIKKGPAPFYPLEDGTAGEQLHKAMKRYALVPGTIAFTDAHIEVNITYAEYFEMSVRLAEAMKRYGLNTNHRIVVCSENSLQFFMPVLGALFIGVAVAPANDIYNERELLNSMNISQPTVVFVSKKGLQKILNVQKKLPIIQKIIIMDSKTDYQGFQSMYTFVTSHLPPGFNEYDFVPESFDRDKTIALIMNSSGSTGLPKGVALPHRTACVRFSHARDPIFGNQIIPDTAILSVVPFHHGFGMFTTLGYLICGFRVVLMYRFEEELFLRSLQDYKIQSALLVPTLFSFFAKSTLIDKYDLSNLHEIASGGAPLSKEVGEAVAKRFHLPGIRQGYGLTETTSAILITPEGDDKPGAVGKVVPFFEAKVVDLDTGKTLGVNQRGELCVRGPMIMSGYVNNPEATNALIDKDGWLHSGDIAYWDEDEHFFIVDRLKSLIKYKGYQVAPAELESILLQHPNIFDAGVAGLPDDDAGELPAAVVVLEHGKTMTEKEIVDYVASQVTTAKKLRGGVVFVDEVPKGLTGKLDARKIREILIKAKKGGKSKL
# Sequence of zebrafish Estrogen Receptor (ESR1), esr1 (gene 259252) (P57717 whole entry, looked up, the tested form may be a part): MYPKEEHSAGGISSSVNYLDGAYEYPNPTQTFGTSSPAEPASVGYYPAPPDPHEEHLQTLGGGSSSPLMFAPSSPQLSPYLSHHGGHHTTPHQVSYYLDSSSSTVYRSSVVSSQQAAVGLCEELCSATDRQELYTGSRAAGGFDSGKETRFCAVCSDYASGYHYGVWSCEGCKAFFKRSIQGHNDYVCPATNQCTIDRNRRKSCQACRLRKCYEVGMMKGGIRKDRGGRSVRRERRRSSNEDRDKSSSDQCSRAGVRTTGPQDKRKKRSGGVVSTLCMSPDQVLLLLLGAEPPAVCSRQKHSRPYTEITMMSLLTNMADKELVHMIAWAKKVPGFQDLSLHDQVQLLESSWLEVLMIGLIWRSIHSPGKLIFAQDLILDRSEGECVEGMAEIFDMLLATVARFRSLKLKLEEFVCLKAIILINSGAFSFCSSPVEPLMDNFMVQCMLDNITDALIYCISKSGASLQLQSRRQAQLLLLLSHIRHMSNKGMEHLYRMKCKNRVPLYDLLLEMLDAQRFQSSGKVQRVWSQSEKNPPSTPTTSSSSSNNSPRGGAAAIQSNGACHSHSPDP
smiles,measurement,setting,value
CN(C)c1ccc2nc3ccc(=[N+](C)C)cc-3sc2c1,AC50,[1],13.7 µM (active)
same,AC50,[2],2.34 µM (active)
same,AC50,[3],0.676 µM (active)
CCCCCCOc1ccc(N)cc1,AC50,[3],28.7 µM (active)
CCCCC1C(=O)N(c2ccccc2)N(c2ccccc2)C1=O,outcome,[1],inactive
same,outcome,[2],inactive
same,outcome,[3],inactive
CC(CCC(=O)O)(c1ccc(O)cc1)c1ccc(O)cc1,outcome,[2],inactive
same,outcome,[3],inactive
Cc1ccc([N+](=O)[O-])cc1N,outcome,[4],inactive
same,outcome,[5],inactive
same,outcome,[6],inactive
same,outcome,[7],inactive
same,outcome,[8],inactive
same,outcome,[9],inactive
same,outcome,[10],inactive
same,outcome,[11],inactive
same,outcome,[12],inactive
same,outcome,[13],inactive
same,outcome,[14],inactive
same,outcome,[15],inactive
CC(C)(C)NC(=O)[C@H]1CC[C@H]2[C@@H]3CC[C@H]4NC(=O)C=C[C@]4(C)[C@H]3CC[C@]12C,outcome,[16],inactive
same,AC50,[17],67.2 µM (active)
same,AC50,[18],38.1 µM (active)
CCc1occc(=O)c1O,outcome,[3],inactive
COC(=O)c1ccccc1C,outcome,[1],inactive
same,outcome,[3],inactive
Nc1ccc(C(=O)O)cc1,outcome,[4],inactive
same,outcome,[6],inactive
same,outcome,[7],inactive
same,outcome,[8],inactive
same,outcome,[9],inactive
same,outcome,[10],inactive
same,outcome,[11],inactive
same,outcome,[12],inactive
same,outcome,[13],inactive
same,outcome,[14],inactive
same,outcome,[15],inactive
COC(=O)C=Cc1ccccc1,outcome,[2],inactive
CC1(C)[C@@H]2CC[C@@]1(C)C(=O)C2,outcome,[19],inactive
same,outcome,[20],inactive
O=C(O)c1cc(O)c2ccccc2c1O,AC50,[1],28.6 µM (active)
same,AC50,[3],39.9 µM (active)
C1CNCCN1,outcome,[4],inactive
same,outcome,[5],inactive
same,outcome,[6],inactive
same,outcome,[7],inactive
same,outcome,[8],inactive
same,outcome,[9],inactive
same,outcome,[10],inactive
same,outcome,[11],inactive
same,outcome,[12],inactive
same,outcome,[13],inactive
same,outcome,[14],inactive
same,outcome,[15],inactive
CC(C)(c1ccccc1)c1ccc(Nc2ccc(C(C)(C)c3ccccc3)cc2)cc1,AC50,[3],53.8 µM (active)
CCCCC/C=C\C/C=C\CCCCCCCC(=O)O,AC50,[1],86.4 µM (active)
same,outcome,[3],inactive
CC(C)c1ccc(O)c(C(C)C)c1,AC50,[1],28.4 µM (active)
same,outcome,[3],inactive
COc1ccc(-c2coc3cc(O)cc(O)c3c2=O)cc1,AC50,[1],86.5 µM (active)
same,AC50,[3],9.08 µM (active)
C/C=C/C=C/CCCCCCCO,AC50,[1],87.2 µM (active)
same,outcome,[3],inactive
CC1=NN(c2ccc(S(=O)(=O)O)cc2)C(=O)C1N=Nc1ccccc1 (configuration not stated),outcome,[1],inactive
same,outcome,[3],inactive
c1ccc(Nc2cccc3ccccc23)cc1,AC50,[1],28.4 µM (active)
same,AC50,[3],53.8 µM (active)
CCCCCCCCCCCCc1ccc(O)cc1,AC50,[1],11.4 µM (active)
same,outcome,[3],inactive
O=S(=O)(O)c1ccc(N=Nc2c(O)ccc3ccccc23)cc1,AC50,[1],18.1 µM (active)
same,AC50,[3],24.3 µM (active)
Oc1ccccc1Cc1ccccc1O,AC50,[2],60.6 µM (active)
CCCCCCCOC(=O)c1ccc(O)cc1,AC50,[1],35.7 µM (active)
same,AC50,[3],76.7 µM (active)
O=c1c(O)c(-c2ccc(O)cc2O)oc2cc(O)cc(O)c12,outcome,[1],inactive
same,AC50,[3],68.3 µM (active)
N#Cc1ccc(C(c2ccc(C#N)cc2)n2cncn2)cc1,outcome,[3],inactive
CCCCCCCCCC[N+](C)(CCCCCCCCCC)CCC[Si](OC)(OC)OC,AC50,[1],16 µM (active)
COc1ccc(C(=O)c2ccccc2)c(O)c1,outcome,[1],inactive
same,outcome,[2],inactive
same,AC50,[3],53.6 µM (active)
